Shown are actives, neighbours in structure and some others; about 3.9% of the full set was active somewhere.
esBAF inh – Bmi1 luciferase reporter increase in mESCs, primary screen, esBAF inhibitor project, mouse ES cells, Bmi1 luciferase knock-in, single point | 24 h; 100% = twice the neutral-well signal | reporter increase, % at 12.5 µM | 350,000 tested, 2% active | AID 602393, 2012; in the data active = activation above about 40%;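 note: 0% = median of the plate's neutral control wells and 100% = double that signal; a rise in the Bmi1 reporter signal indicates esBAF inhibition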
Wnt bcat act – Wnt/beta-catenin pathway activators, primary screen, cell-based, plate reader, single point. Wnt/beta-catenin reporter cell assay, activator. activation, % at 9.35 µM. 300,000 tested, 1.2% active; in the data active = activation above about 30%, passing the limit was not always enough;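 note: 0% = neutral control wells and 100% = positive control wells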
HSF-1 act – HSF-1 activators, primary screen, NIH3T3-HGL cells, MG132 stress, luminescence, single point | NIH3T3-HGL HSF-1 luciferase reporter, 8 h; 100% = twice DMSO control signal | activation, % at 9 µM | 300,000 tested, 1.7% active;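 active = mean replicate activation of at least 50% with a set share of replicates each reaching 50%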;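 note: 0% = median of the neutral control wells and 100% = twice that signal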
HSF1 inhib – HSF1 inhibitors in luciferase reporter cells, primary screen, cell-based, NIH3T3, luminescence; NIH3T3-HGL HSE-luciferase, MG132-induced, luminescence 8 h; hits give low values; activity change, negative = inhibition, % at 7.5 µM (by protocol); 300,000 tested, 0.77% active;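 active = more than half of replicate wells show activity change below -50%, luminescence cut by over half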;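 note: luciferase reports HSF-1 transcriptional activity via heat shock element; 0% = median of DMSO wells and -100% = zero luminescence signal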
MITF act – activators of MITF-driven TRPM1 promoter reporter, primary screen, cell-based, SK-MEL-5, luciferase, single point | SK-MEL-5 TRPM1-promoter luciferase, 24 h; % of positive control, neutral wells = 0 | activation, % at 12.5 µM | 300,000 tested, 0.75% active | AID 588334, 2011;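 active = mean activation of at least 80% with every replicate also reaching 80%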;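 note: 0% = neutral control wells and 100% = parthenolide positive control wells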
* = called active by the depositor; ? = inconclusive; nt = no result shown.

SMILES | esBAF inh | Wnt bcat act | HSF-1 act | HSF1 inhib | MITF act
CCC(=O)NC(=S)Nc1ccc(NC(=O)c2cccc([N+](=O)[O-])c2C)cc1 | nt | nt | 8.2 | 0.0 | 4.9
Cc1ccc(-n2ncc3c(=O)n(CC(=O)N(C)C)cnc32)cc1C | 10.1 | 5.4 | 8.4 | 2.6 | nt
CCn1c(SCC(=O)c2ccc(C)cc2)nnc1-c1ccoc1C | 88.4* | 4.1 | 26.0 | -3.6 | nt
CNC[C@@H]1OCCCC[C@@H](C)Oc2ccc(NC(=O)Nc3ccccc3)cc2C(=O)N([C@H](C)CO)C[C@H]1C | -2.8 | nt | nt | nt | nt
Cc1cc(C)cc(NC(=O)Nc2ccc3ccccc3n2)c1 | nt | -0.5 | 6.2 | -0.7 | nt
CN(Cc1ccccc1)C(=O)c1[nH]cnc1C(=O)Nc1ccc(Cl)cc1 | 39.8 | 3.2 | nt | nt | 5.4
O=C(CSc1nnc(-c2ccccc2)c(-c2ccccc2)n1)N1CCc2ccccc21 | -11.3 | nt | 129.8* | 78.3 | 26.6
O=C(CC1C=Cc2ccccc2N1C(=O)c1ccccc1)c1ccccc1 (configuration not stated) | 2.4 | -3.3 | 70.7* | 23.5 | -0.3
O=C(COc1ccc(F)cc1)Nc1ccc2c(c1)OCCO2 | nt | 37.9* | 11.8 | 7.2 | 65.7
Cc1cccc(C2NC(=O)c3c(sc(C)c3C)N2)c1O (configuration not stated) | 16.0 | nt | -7.8 | -4.6 | -8.6
COc1c(OC(C)=O)ccc(/C=C/c2ccc3cccc(OCc4ccccc4)c3n2)c1[N+](=O)[O-] | nt | nt | 60.9* | 45.3 | 61.4
CS(=O)(=O)c1ccc(NC(=O)c2ccc3c(c2)S(=O)(=O)N=C2CCCCCN23)cc1 | -4.4 | -0.8 | -64.8 | -53.8* | -6.8
Cc1ccc(-c2noc(C3CCCCC3)n2)cc1 | nt | nt | 42.8 | 21.8 | 166.8*
CO[C@@H]1CN(C)C(=O)c2cc(NS(=O)(=O)c3ccccc3F)ccc2OC[C@@H](C)N(S(C)(=O)=O)C[C@H]1C | 1.1 | nt | nt | nt | nt
c1ccc(-c2nc3ccccc3o2)nc1 | 46.4* | nt | 23.0 | 13.4 | 34.4
N#Cc1cc([N+](=O)[O-])c(-n2nnc3ccccc32)c([N+](=O)[O-])c1 | nt | nt | -24.2 | -12.3 | -11.6
C[C@@H]1CN([C@H](C)CO)C(=O)c2cc(C#CCN(C)C)cnc2O[C@H]1CN(C)C(=O)CN1CCOCC1 | 1.6 | nt | nt | nt | nt
O=C(Nc1nccs1)c1cccc(N2C(=O)c3cccc4c([N+](=O)[O-])ccc(c34)C2=O)c1 | -16.3 | -0.3 | 170.3* | 148.1 | -32.3
CCn1c(O)c(C#N)c(C)cc1=O | nt | 47.7* | 8.6 | 0.0 | nt
O=C(N/N=C/C(Cl)=C/c1ccccc1)c1ccccc1F | 47.8* | 24.8 | 76.0* | 32.7 | 67.4
CC1CCc2c(C(=O)Nc3ccccn3)csc2C1 (configuration not stated) | nt | 52.4* | nt | nt | 74.8
CCOC(=O)CSc1cc(-c2ccccc2)nc2ncnn12 | nt | 0.8 | 75.4* | 46.8 | nt
O=C(Nc1ccccc1Cl)c1ccn[nH]1 | 51.9* | nt | 21.8 | 6.0 | 11.6
S=C(Nc1cccc2ccccc12)NC1CCCCC1 | 57.4* | 15.1 | 44.4 | 31.2 | 7.1
O=C(C[C@@H]1CC[C@H]2[C@@H](COC[C@@H](O)CN2S(=O)(=O)c2ccccc2Cl)O1)NCc1ccccc1Cl | -3.6 | nt | nt | nt | nt
SMILES | esBAF inh | Wnt bcat act | HSF-1 act | HSF1 inhib | MITF act
CCC(=O)N1C[C@H](C)[C@@H](OC)CN(C)C(=O)c2ccc(NC(=O)c3cc(C)on3)cc2OC[C@H]1C | 4.5 | nt | nt | nt | nt
O=C(CSc1ncccn1)N/N=C/c1ccc2c(c1)OCO2 | 41.2* | 0.1 | 0.5 | 1.2 | 53.8
COc1ccc(S(=O)(=O)Nc2ccc3c(c2)C(=O)N([C@H](C)CO)C[C@@H](C)[C@@H](CN(C)CC2CCCCC2)OCCCC[C@H](C)O3)cc1 | -0.3 | nt | nt | nt | nt
O=C(CN1C(=O)S/C(=C\C=C\c2ccccc2)C1=O)Nc1ccc(O)cc1 | nt | nt | 58.8* | 37.3 | 5.4
O=[N+]([O-])c1ncccc1OCc1ccc(Cl)c(Cl)c1 | 66.6* | 18.3 | 20.4 | 15.3 | 66.9
Cc1ccc(C(=O)N/N=C\c2ccc3c(c2)OCO3)cn1 | 11.3 | 3.7 | -6.8 | -3.7 | 3.7
Cc1ccc(OCCCSc2ncccn2)cc1C | 69.9* | nt | 31.9 | 17.6 | ?
CC(C)(C)c1ccc(/C=N/NC(=S)NCc2ccccc2)cc1 | nt | -1.6 | 9.6 | 6.1 | -5.2
Cc1ccc(NC(=S)NCC23C=CC(O2)C2C(=O)N(c4ccc(C)cc4)C(=O)C23)cc1 (configuration not stated) | nt | -2.2 | -4.7 | -5.5 | 2.5
COc1ccc(NC(=O)N(C)C[C@@H]2Oc3cc(-c4cccc(C(=O)N(C)C)c4)ccc3S(=O)(=O)N([C@H](C)CO)C[C@@H]2C)cc1 | 0.9 | nt | nt | nt | nt
CN(CCOc1ccccc1)C(=O)C1CCC(=O)N(CCc2ccc(Cl)cc2)C1 (configuration not stated) | nt | 0.5 | 59.2* | 23.5 | 37.6
COc1ccccc1NC(=O)c1sc2nc(C)cc(C)c2c1N | 3.2 | -2.1 | 12.1 | 5.8 | 0.2
O=C(/C=C/c1ccccc1Cl)Nc1cccnc1 | 8.9 | 0.2 | 57.6* | 27.6 | 33.7
O=C(NNC(=O)c1cccc2ccccc12)c1ccc2c(c1)OCO2 | 54.0* | -1.6 | 6.6 | 7.2 | 49.7
Cc1cc2nc(C3CCCN(C(=S)Nc4ccccc4C)C3)[nH]c2cc1C (configuration not stated) | 3.8 | -9.8 | -33.9 | -30.9 | -12.9
CCOc1ccc(-c2ccc(C=O)o2)c([N+](=O)[O-])c1 | nt | 9.5 | 109.0* | 84.2 | 9.9
CCOc1ccc(C(=O)Cc2cc3cccc(OC)c3oc2=O)cc1 | 15.6 | -2.3 | 14.6 | 3.2 | -2.8
C[C@@H]1CCCCO[C@H](CN(C)C)[C@H](C)CN([C@@H](C)CO)C(=O)c2cc(NC(=O)CCCN(C)C)ccc2O1 | -0.7 | nt | nt | nt | nt
CCn1c(Cn2nnc(-c3ccccc3)n2)nnc1SCC(=O)Nc1cccc(C(C)=O)c1 | 6.0 | -3.9 | 4.1 | -1.0 | -8.4
Cc1cc(C)n(-c2ccc(C(=O)Nc3nc4ccccc4s3)cc2)n1 | 43.7* | ? | 21.7 | 9.0 | 56.5
CC(C)(C)c1nn(-c2ccccc2)c2[nH]c(=O)c(CNCc3ccco3)cc12 | -8.2 | nt | 9.2 | -6.1 | -64.9
O=S(=O)(N[C@@H]1CC[C@@H](CCn2cc(-c3ccccn3)nn2)O[C@H]1CO)c1cccc(Cl)c1 | -2.2 | nt | nt | nt | nt
Cn1cnnc1Sc1ccc(/C=C/C(=O)c2ccc(O)cc2)cc1[N+](=O)[O-] | nt | 16.4 | 57.6* | 30.5 | -2.3
COc1cccc(-c2cc3nc(NCc4ccc5occc5c4)n(C)c(=O)c3s2)c1 | 61.0* | 29.5 | nt | nt | nt
Nn1cnnc1N/N=C/c1cccc(Cl)c1Cl | -3.2 | 11.5 | ? | 28.9 | 6.5
